# Measurements reported in PubChem BioAssay (EPA / NIEHS).
# The source made the active and inactive calls. How the source made its calls: active means hit-call score of the fitted dose curve at least 0.9, where 1 is the maximum; inactive means score below 0.9.
# Read-out: Cytochrome P450 7A1 (Homo sapiens) (UniProt P22680)
# Test: LTEA_HepaRG_CYP7A1: Life Technologies and Expression Analysis (LTEA) Assay for Cytochrome P450 7A1 (CYP7A1) using HepaRG (AID 2283496)
# Settings: mRNA level, 48 h; actives raise or lower the signal
# How it was run: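 Using 0.5% DMSO as vehicle and baseline, chemicals were tested in duplicate over an 8-point range from 100 uM on HepaRG cells for 48 h; qRT-PCR signals were normalised to ACTB, GAPDH and POLR2A.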
SMILES,outcome,AC50
OC(CCl)CCl,inactive,
Cn1c(=O)c2[nH]cnc2n(C)c1=O,inactive,
C[C@]12C=CC(=O)C=C1CC[C@H]1[C@@H]3C[C@@H](O)[C@](O)(C(=O)CO)[C@@]3(C)C[C@H](O)[C@@]12F,inactive,
COc1cc2c(c(OC)c1OC)-c1ccc(OC)c(=O)cc1[C@@H](NC(C)=O)CC2,,0.095 µM (active)
NC(=O)N(O)[C@@H]1COc2cc(OCc3ccccc3)ccc21,inactive,
CCCCC(CC)C(=O)OCCOCCOCCOC(=O)C(CC)CCCC (configuration not stated),inactive,
CCCCN1C(=O)[C@@H]([C@H](O)C2CCCCC2)NC(=O)C12CCN(Cc1ccc(Oc3ccc(C(=O)O)cc3)cc1)CC2,,2.15 µM (active)
CCCCCCCCCCCCCCO,inactive,
c1ccc2ncccc2c1,inactive,
c1ccc(C(O[C@@H]2CCCN(CCc3ccc4c(c3)OCO4)C2)c2ccccc2)cc1,,83.6 µM (active)
OC(Cn1cncn1)(Cn1cncn1)c1ccc(F)cc1F,inactive,
CCCOc1ccc(S(=O)(=O)N2CCN(CC)CC2)cc1-c1nc2c(CC)n(Cc3ccccn3)nc2c(=O)[nH]1,,4.07 µM (active)

# Read-out: Glutathione S-Transferase (GSTA2), GSTA2 (gene 2939)
# Test: LTEA_HepaRG_GSTA2: Life Technologies and Expression Analysis (LTEA) Assay for Glutathione S-Transferase (GSTA2) using HepaRG (AID 2283497)
# Settings: mRNA level, 48 h; actives raise or lower the signal
# How it was run: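 GSTA2 transcript levels came from Fluidigm TaqMan qRT-PCR normalized to three housekeeping genes, fitted in both directions against DMSO. HepaRG cultures received chemicals for 48 h in serum-free induction medium (0.5% DMSO), 8 half-log concentrations up to 100 uM, duplicate.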
SMILES,outcome,AC50
CCCCCCCC1CCC(=O)O1 (configuration not stated),inactive,
OC(CCl)CCl,inactive,
Cn1c(=O)c2[nH]cnc2n(C)c1=O,inactive,
CCN(CC)C(=S)SSC(=S)N(CC)CC,inactive,
C[C@]12C=CC(=O)C=C1CC[C@H]1[C@@H]3C[C@@H](O)[C@](O)(C(=O)CO)[C@@]3(C)C[C@H](O)[C@@]12F,inactive,
Cn1cc[nH]c1=S,inactive,
CC[C@H](C)C(=O)O[C@H]1C[C@H](O)C=C2C=C[C@H](C)[C@H](CC[C@@H](O)C[C@@H](O)CC(=O)O)[C@H]21,inactive,
COc1cc2c(c(OC)c1OC)-c1ccc(OC)c(=O)cc1[C@@H](NC(C)=O)CC2,,0.107 µM (active)
NC(=O)N(O)[C@@H]1COc2cc(OCc3ccccc3)ccc21,inactive,
CCCCCCCCN(C)C,inactive,
O=c1[nH]cnc2c1ncn2[C@H]1CC[C@@H](CO)O1,inactive,
C=CN1CCCC1=O,inactive,
CC1(C)C(=O)N(Cl)C(=O)N1Cl,inactive,
O=C1CN(N=Cc2ccc([N+](=O)[O-])o2)C(=O)N1,,81.8 µM (active)
CCCCC(CC)C(=O)OCCOCCOCCOC(=O)C(CC)CCCC (configuration not stated),inactive,
Cc1nc(-c2ccccn2)ncc1C(=O)Nn1cc(C)c2cc(F)ccc21,,65.5 µM (active)
OCc1ccccc1,inactive,
CCCCN1C(=O)[C@@H]([C@H](O)C2CCCCC2)NC(=O)C12CCN(Cc1ccc(Oc3ccc(C(=O)O)cc3)cc1)CC2,,2.39 µM (active)

SMILES,outcome,AC50
O=C(NO)C1(NS(=O)(=O)c2ccc(Oc3ccc(F)cc3)cc2)CCOCC1,,83.5 µM (active)
CCOC(N)=O,inactive,
O=C(O)c1cccc(C(=O)O)c1,inactive,
Cc1nccn1-c1ccc(Sc2cccc(C3(C(N)=O)CCOCC3)c2)cc1,,10.7 µM (active)
CCc1cccc(CC)c1N,inactive,
OCCOCCOCCO,inactive,
CCCCCCCCCCCCCCO,inactive,
c1ccc2ncccc2c1,inactive,
c1ccc(C(O[C@@H]2CCCN(CCc3ccc4c(c3)OCO4)C2)c2ccccc2)cc1,,79.1 µM (active)
COS(C)(=O)=O,inactive,
OC(Cn1cncn1)(Cn1cncn1)c1ccc(F)cc1F,inactive,
CCCCCCCCCCCCCCCCOS(=O)(=O)O,,43.5 µM (active)
CCCOc1ccc(S(=O)(=O)N2CCN(CC)CC2)cc1-c1nc2c(CC)n(Cc3ccccn3)nc2c(=O)[nH]1,inactive,
NC(=O)NN=Cc1ccc([N+](=O)[O-])o1,inactive,
O=S1(=O)CCCO1,inactive,
COc1cc(C(C)C)c2c(c1)S(=O)(=O)N(COc1cc(=O)n3cccc(OCCN4CCCCC4)c3n1)C2=O,,20.5 µM (active)
Cc1ncc([C@@H](CCCCCCc2ccc3c(n2)NCCC3)CC(=O)O)cn1,inactive,
